Assay results: PubChem BioAssay (NCI)
The panel holds about 79,000 compounds, 15% with a hit somewhere; the sample as a whole holds those more often. Calls of active or inactive are those of the source. Cut-off read from the data, not from the text of the source: active = growth inhibition above about 70%; inactive = the rest.

assay: NCI Yeast Anticancer Drug Screen. Data for the sgs1 mgt1 strain (AID 161);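 note: 0% = growth of cultures given vehicle only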; details: S. cerevisiae sgs1 mgt1 strain, at 50.0 µM, hits give high values
Summary of the method: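 Percent growth inhibition was derived by comparing compound-exposed mutant yeast with vehicle-exposed cultures. The strain carries alterations in DNA damage repair.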

SMILES | growth inhibition
C/C=N\N1C(=O)c2ccccc2C1=O | 13.8% (inactive)
[Cl][Ce]([Cl])[Cl] | 24.9% (inactive)
CCCCN(CCCC)CCCCCCCCCCCO | 34.5% (inactive)
CCCCCCCCCCCCCCCCCCCOc1ccc(OCCCCCCCCCC)cc1 | 24.6% (inactive)
Cc1ccc(NC(=O)CSc2nnc(Cc3ccccc3)o2)c(C)c1 | -57.8% (inactive)
CCN(CC)CCNc1ccccc1 | -8.55% (inactive)
Cc1ccc(N=Nc2ccc([N+](=O)[O-])cc2)c([N+](=O)[O-])c1 | -4.5% (inactive)
C/C(=C\c1ccc(F)cc1)C(=O)O | 0% (inactive)
COc1ccc(-c2cc(-c3ccc(OC)cc3)cc(-c3ccc(OC)cc3)c2)cc1 | -14.9% (inactive)
CCOC(=O)C12CCCC1(O)N(NC(=O)c1ccccc1)C(C)=C2C(=O)OC (stereo not given) | 6.3% (inactive)
NCCNCCCCCCCCCCCCOS(=O)(=O)O | -6.35% (inactive)
COc1ccc(CNc2cnc3cc(N)ccc3n2)cc1OC | -37.5% (inactive)
COc1ccc(/C(=C/n2ccnc2)C(O)c2ccc(OC)c(OC)c2)cc1OC (stereo not given) | -31.8% (inactive)
CC(C)(c1ccccc1)C(C)(C)c1nc(-c2ccccc2)cc(-c2ccccc2)n1 | -4.65% (inactive)
Cc1cccc([B-]23OCC[N+]2(CNC(=O)c2ccccc2O)CCO3)c1 (stereo not given) | -7.5% (inactive)
O=c1[nH]c2ccccc2c(O)c1O | 22.9% (inactive)
N#Cc1cc2c3ccccc3ncc2c2ccccc12 | -3% (inactive)
OCC1SC(O)C(O)C(O)C1O (stereo not given) | 11.8% (inactive)
CO/N=C1/c2sccc2[C@H](NC(=O)C(Cc2ccccc2)NC(=O)OC(C)(C)C)[C@@H]1O (stereo not given in full) | -14% (inactive)
CC(C)(C)OC(=O)CNC(=O)C(CSC(c1ccccc1)(c1ccccc1)c1ccccc1)N1C(=O)c2ccccc2C1=O (stereo not given) | 46.2% (inactive)

SMILES | growth inhibition
CCCC(=O)/C=C\c1ccccc1 | 6.55% (inactive)
O=C(CCC(=O)Nc1ccc(Cl)cc1)CC(=O)c1ccc2ccccc2c1 | -13.3% (inactive)
CN(C)Cc1cc(C(C)(C)C)ccc1-c1ccc(C(C)(C)C)cc1CN(C)C | -39.5% (inactive)
COc1ccc(C(=O)CCl)c(O)c1OC | -5.6% (inactive)
O=CN/C=C/c1ccccc1O | 4.1% (inactive)
Cc1ccc(C)c(NC(=O)Oc2cc(C)c(Cl)cc2C(C)C)c1 | 98.5% (active)
Cc1nc(C(Cl)(Cl)Cl)nc(C(Cl)(Cl)Cl)n1 | 27.2% (inactive)
CC(=O)NC(CCCN(Cc1ccccc1)C(=O)NCCCl)C(=O)NCc1ccccc1 (stereo not given) | 4.5% (inactive)
CC1c2c(cc(=O)n(C)c2O)C(=O)N1Cc1ccccc1 (stereo not given) | 8.7% (inactive)
O=C1CCCC1CN1CCCCC1 (stereo not given) | -13.7% (inactive)
CC1=CC(=O)C(=CN2C(=O)/C(=C\c3cccnc3)NC2=S)C(=O)O1 | -18.9% (inactive)
Cc1cnc(NCCCCNc2ncc(C)c(-c3ccccc3O)n2)nc1-c1ccccc1O | -0.55% (inactive)
Cc1nc(C)c(C(=O)NNC(=O)C[n+]2ccccc2)cc1C(=O)NNC(=O)C[n+]1ccccc1 | -11.4% (inactive)
O=C(O)c1ccccc1C(=O)c1ccc(F)c2ccccc12 | 18.6% (inactive)
O=C1c2ccccc2C(=Cc2cccnc2)c2ccccc21 | 30.1% (inactive)
CC(=O)Nc1ccc(S(=O)(=O)NCCC(=O)O)cc1 | 2.45% (inactive)
CC(C(=O)c1ccc(Cl)cc1)C1=NC2NN(c3ccccc3)C(=O)C2=C1C(C)C(=O)c1ccc(Cl)cc1 (stereo not given) | 6% (inactive)
Clc1ccc(N=C2CCCCC2)cc1 | -0.2% (inactive)
Nc1ncnc2nc(I)[nH]c12 | -4.55% (inactive)
O=C(OC1CCC(c2ccccc2)C1)c1cc([N+](=O)[O-])cc([N+](=O)[O-])c1 (stereo not given) | 29.4% (inactive)

assay: NCI Yeast Anticancer Drug Screen. Data for the cln2 rad14 strain (AID 165);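 note: 0% = growth equal to vehicle treated cultures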; details: S. cerevisiae cln2 rad14 strain, at 50.0 µM, hits give high values
Summary of the method: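 Yeast strain cln2 rad14, bearing defects in cell cycle control and DNA repair, serves as the test system; values reflect growth inhibition compared with vehicle.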

SMILES | growth inhibition
C/C=N\N1C(=O)c2ccccc2C1=O | 9.1% (inactive)
[Cl][Ce]([Cl])[Cl] | 16.4% (inactive)
CCCCN(CCCC)CCCCCCCCCCCO | -22.9% (inactive)
CCCCCCCCCCCCCCCCCCCOc1ccc(OCCCCCCCCCC)cc1 | -10.4% (inactive)
Cc1ccc(NC(=O)CSc2nnc(Cc3ccccc3)o2)c(C)c1 | -22.8% (inactive)
CCN(CC)CCNc1ccccc1 | -48.4% (inactive)
Cc1ccc(N=Nc2ccc([N+](=O)[O-])cc2)c([N+](=O)[O-])c1 | 17.4% (inactive)
C/C(=C\c1ccc(F)cc1)C(=O)O | 11.2% (inactive)
COc1ccc(-c2cc(-c3ccc(OC)cc3)cc(-c3ccc(OC)cc3)c2)cc1 | -27.8% (inactive)
CCOC(=O)C12CCCC1(O)N(NC(=O)c1ccccc1)C(C)=C2C(=O)OC (stereo not given) | -56.5% (inactive)
NCCNCCCCCCCCCCCCOS(=O)(=O)O | -15.3% (inactive)
COc1ccc(CNc2cnc3cc(N)ccc3n2)cc1OC | 3.15% (inactive)
COc1ccc(/C(=C/n2ccnc2)C(O)c2ccc(OC)c(OC)c2)cc1OC (stereo not given) | -2.25% (inactive)
CC(C)(c1ccccc1)C(C)(C)c1nc(-c2ccccc2)cc(-c2ccccc2)n1 | -95% (inactive)
Cc1cccc([B-]23OCC[N+]2(CNC(=O)c2ccccc2O)CCO3)c1 (stereo not given) | -11.6% (inactive)
O=c1[nH]c2ccccc2c(O)c1O | 14.7% (inactive)
N#Cc1cc2c3ccccc3ncc2c2ccccc12 | -1.1% (inactive)
OCC1SC(O)C(O)C(O)C1O (stereo not given) | 10.7% (inactive)
CO/N=C1/c2sccc2[C@H](NC(=O)C(Cc2ccccc2)NC(=O)OC(C)(C)C)[C@@H]1O (stereo not given in full) | -11.9% (inactive)
CC(C)(C)OC(=O)CNC(=O)C(CSC(c1ccccc1)(c1ccccc1)c1ccccc1)N1C(=O)c2ccccc2C1=O (stereo not given) | 31.9% (inactive)

SMILES | growth inhibition
CCCC(=O)/C=C\c1ccccc1 | -61.9% (inactive)
O=C(CCC(=O)Nc1ccc(Cl)cc1)CC(=O)c1ccc2ccccc2c1 | 8.4% (inactive)
CN(C)Cc1cc(C(C)(C)C)ccc1-c1ccc(C(C)(C)C)cc1CN(C)C | 12.6% (inactive)
COc1ccc(C(=O)CCl)c(O)c1OC | 14.8% (inactive)
O=CN/C=C/c1ccccc1O | 6.95% (inactive)
Cc1ccc(C)c(NC(=O)Oc2cc(C)c(Cl)cc2C(C)C)c1 | 72.8% (active)
Cc1nc(C(Cl)(Cl)Cl)nc(C(Cl)(Cl)Cl)n1 | 9% (inactive)
CC(=O)NC(CCCN(Cc1ccccc1)C(=O)NCCCl)C(=O)NCc1ccccc1 (stereo not given) | 5.7% (inactive)
CC1c2c(cc(=O)n(C)c2O)C(=O)N1Cc1ccccc1 (stereo not given) | -2.6% (inactive)
O=C1CCCC1CN1CCCCC1 (stereo not given) | 8.5% (inactive)
CC1=CC(=O)C(=CN2C(=O)/C(=C\c3cccnc3)NC2=S)C(=O)O1 | -20.1% (inactive)
Cc1cnc(NCCCCNc2ncc(C)c(-c3ccccc3O)n2)nc1-c1ccccc1O | -27.1% (inactive)
Cc1nc(C)c(C(=O)NNC(=O)C[n+]2ccccc2)cc1C(=O)NNC(=O)C[n+]1ccccc1 | 11.7% (inactive)
O=C(O)c1ccccc1C(=O)c1ccc(F)c2ccccc12 | 21.1% (inactive)
O=C1c2ccccc2C(=Cc2cccnc2)c2ccccc21 | 20.2% (inactive)
CC(=O)Nc1ccc(S(=O)(=O)NCCC(=O)O)cc1 | 4.3% (inactive)
CC(C(=O)c1ccc(Cl)cc1)C1=NC2NN(c3ccccc3)C(=O)C2=C1C(C)C(=O)c1ccc(Cl)cc1 (stereo not given) | -0.3% (inactive)
Clc1ccc(N=C2CCCCC2)cc1 | 8.45% (inactive)
Nc1ncnc2nc(I)[nH]c12 | -6.75% (inactive)
O=C(OC1CCC(c2ccccc2)C1)c1cc([N+](=O)[O-])cc([N+](=O)[O-])c1 (stereo not given) | -4.3% (inactive)
